Values joined by “and” are separate entries in the source; they are usually repeats but may differ in a detail not shown here. Equal entries are not always repeated. In all, about 5,500 compounds went through this assay and about 2,000 (36%) were called active. Inconclusive results (about 18%) are left out. Cut-off read from the data, not from the text of the source: active = normalized growth mostly below about 0.91 (no sharp cut-off); inconclusive = no clear call, values can overlap the other calls; inactive = mostly above about 0.92. This is one part of the list.
Assay: chemical genetic growth profiling, strain panel (AID 1159580);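 note: tested at 20 µM; growth read once vehicle control cultures reached saturation at 30 °C; 1 = growth at the plate median or of vehicle wells; lower values mean less growth of the strain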
Conditions: S. cerevisiae deletion strains, growth OD

Measured: normalized growth

CNC(=O)Oc1ccc2c(c1)[C@]1(C)CCN(C)[C@@H]1N2C
inactive: locus YAL013W, strain DEP1, active compounds read low 1.03 | locus YAL021C, strain ccr4, active compounds read low 1 | locus YAL026C, strain drs2, active compounds read low 1 | locus YAL030W, strain snc1, active compounds read low 1.02 | locus YBL061C, strain skt5, active compounds read low 1.02 | locus YBR009C, strain hhf1, active compounds read low 0.998 | locus YBR021W, strain FUR4, active compounds read low 0.99 | locus YBR023C, strain chs3, active compounds read low 1.02 | locus YBR171W, strain sec66, active compounds read low 1.03 | locus YBR229C, strain ROT2, active compounds read low 1.01 | locus YBR231C, strain swc5, active compounds read low 1.01 | locus YBR279W, strain paf1, active compounds read low 1.03 | locus YCL011C, strain gbp2, active compounds read low 1.03 | locus YCL016C, strain dcc1, active compounds read low 1.05 | locus YCL029C, strain bik1, active compounds read low 1.01 | locus YCL061C, strain MRC1, active compounds read low 1.01 | locus YCL069W, strain vba3, active compounds read low 1.02 | locus YCR088W, strain abp1, active compounds read low 1.02 | locus YDL005C, strain med2, active compounds read low 1.02 | locus YDL035C, strain GPR1, active compounds read low 1.01 | locus YDL040C, strain nat1, active compounds read low 1 | locus YDL074C, strain BRE1, active compounds read low 1.04 | locus YDL101C, strain DUN1, active compounds read low 1.01 | locus YDL134C, strain PPH21, active compounds read low 1.04 | locus YDL185W, strain tfp1, active compounds read low 0.992 | locus YDL192W, strain arf1, active compounds read low 1.02 | locus YDR001C, strain nth1, active compounds read low 1.01 | locus YDR069C, strain doa4, active compounds read low 0.998 | locus YDR101C, strain arx1, active compounds read low 1.02 | locus YDR137W, strain rgp1, active compounds read low 1.05 | locus YDR159W, strain sac3, active compounds read low 0.969 | locus YDR162C, strain NBP2, active compounds read low 1.03 | locus YDR195W, strain ref2 0.977 | locus YDR297W, strain sur2, active compounds read low 1.01 | locus YDR318W, strain mcm21, active compounds read low 1.01 | locus YDR334W, strain swr1, active compounds read low 1.02 | locus YDR335W, strain msn5, active compounds read low 1.01 | locus YDR388W, active compounds read low 1.01 | locus YDR392W, strain spt3, active compounds read low 0.816 | locus YDR502C, strain sam2, active compounds read low 1.01 | locus YEL003W, strain gim4, active compounds read low 1.01 | locus YEL037C, strain rad23, active compounds read low 1.01 | locus YEL061C, strain CIN8 (second series), active compounds read low 1.02 | locus YEL061C, strain CIN8, active compounds read low 1.01 | locus YER015W, strain faa2, active compounds read low 1.01 | locus YER016W, strain bim1, active compounds read low 1.02 | locus YER110C, active compounds read low 1.02 | locus YER111C, strain swi4, active compounds read low 1.01 | locus YER155C, strain BEM2 (second series), active compounds read low 0.99 | locus YER155C, strain BEM2, active compounds read low 0.993 | locus YER167W, strain BCK2, active compounds read low 1.02 | locus YFR010W, strain ubp6, active compounds read low 1.01 | locus YGL078C, strain dbp3, active compounds read low 1.01 | locus YGL086W, strain mad1, active compounds read low 0.999 | locus YGL167C, strain pmr1, active compounds read low 1.02 | locus YGL173C, strain kem1, active compounds read low 1.01 | locus YGL227W, strain vid30, active compounds read low 1.01 | locus YGL240W, strain doc1, active compounds read low 0.992 | locus YGL248W, strain PDE1, active compounds read low 1.01 | locus YGL253W, strain hxk2, active compounds read low 0.989 | locus YGR135W, strain pre9, active compounds read low 1.03 | locus YGR229C, strain SMI1, active compounds read low 1.01 | locus YGR252W, strain gcn5, active compounds read low 1.03 | locus YHR013C, strain ard1, active compounds read low 0.981 | locus YHR027C, strain rpn1, active compounds read low 1.03 | locus YHR030C, strain SLT2, active compounds read low 1.01 and 0.983 | locus YHR079C, strain IRE1 (second series), active compounds read low 1 | locus YHR079C, strain IRE1, active compounds read low 0.97 | locus YHR094C, strain hxt1, active compounds read low 1.01 | locus YHR129C, strain ARP1, active compounds read low 1.02 | locus YHR142W, strain chs7, active compounds read low 1.04 | locus YHR200W, strain rpn10, active compounds read low 1.01 | locus YIL066C, strain RNR3, active compounds read low 1 | locus YIL073C, strain SPO22, active compounds read low 0.995 | locus YIL125W, strain kgd1, active compounds read low 0.999 | locus YIR030C, strain dcg1, active compounds read low 0.992 | locus YJL092W, strain hpr5, active compounds read low 1.01 | locus YJL095W, strain BCK1 (second series), active compounds read low 1.03 | locus YJL095W, strain BCK1, active compounds read low 1.04 and 0.989 | locus YJL115W, strain asf1, active compounds read low 1.02 | locus YJL129C, strain trk1, active compounds read low 1.08 | locus YJL134W, strain LCB3, active compounds read low 1.01 | locus YJL154C, strain vps35, active compounds read low 1.01 | locus YJL164C, strain tpk1, active compounds read low 0.992 | locus YJL166W, strain qcr8, active compounds read low 1.02 | locus YJL168C, strain set2, active compounds read low 1.01 | locus YJL187C, strain SWE1 (second series), active compounds read low 1.03 | locus YJL187C, strain SWE1, active compounds read low 1.01 | locus YJR043C, strain POL32, active compounds read low 1.04 | locus YJR066W, strain TOR1, active compounds read low 0.954 | locus YJR075W, strain HOC1, active compounds read low 1.03 | locus YKL009W, strain mrt4, active compounds read low 1.02 | locus YKL068W, active compounds read low 0.999 | locus YKL085W, strain MDH1 (second series), active compounds read low 0.997 | locus YKL085W, strain MDH1, active compounds read low 0.997 | locus YKL160W, strain elf1, active compounds read low 1.02 | locus YKL190W, strain CNB1, active compounds read low 1.01 | locus YKR001C, strain vps1, active compounds read low 1.02 | locus YKR026C, strain gcn3, active compounds read low 1.02 | locus YKR091W, strain srl3, active compounds read low 1.02 | locus YLL001W, strain dnm1, active compounds read low 1.07 | locus YLL026W, active compounds read low 1.01 | locus YLL041C, strain sdh2, active compounds read low 1 | locus YLR027C, strain aat2, active compounds read low 0.998 | locus YLR039C, strain RIC1, active compounds read low 1.12 | locus YLR058C, strain SHM2, active compounds read low 1.01 | locus YLR102C, strain apc9, active compounds read low 1 | locus YLR113W, strain HOG1, active compounds read low 0.991 | locus YLR221C, strain rsa3, active compounds read low 1.04 | locus YLR258W, strain gsy2, active compounds read low 1 | locus YLR262C, strain YPT6 (second series), active compounds read low 1.05 | locus YLR262C, strain YPT6, active compounds read low 1.19 | locus YLR268W, strain sec22, active compounds read low 1.02 | locus YLR320W, strain mms22, active compounds read low 1.06 | locus YLR330W, strain CHS5, active compounds read low 1.01 | locus YLR342W, strain FKS1 (second series), active compounds read low 1.03 | locus YLR342W, strain FKS1, active compounds read low 1.02 | locus YLR357W, strain rsc2, active compounds read low 1.02 | locus YLR370C, strain arc18, active compounds read low 1.03 | locus YLR371W, strain rom2, active compounds read low 1 | locus YLR384C, strain iki3, active compounds read low 1.02 | locus YLR418C, strain cdc73, active compounds read low 0.991 | locus YML016C, strain PPZ1, active compounds read low 1.01 | locus YML032C, strain rad52, active compounds read low 1.01 | locus YML120C, strain ndi1, active compounds read low 1.05 | locus YML124C, strain tub3, active compounds read low 1.01 | locus YMR058W, strain fet3, active compounds read low 1.01 | locus YMR078C, strain ctf18, active compounds read low 0.996 | locus YMR125W, strain sto1, active compounds read low 1.04 | locus YMR129W, active compounds read low 1.01 | locus YMR205C, strain PFK2, active compounds read low 1.02 | locus YMR223W, strain ubp8, active compounds read low 1.01 | locus YMR231W, strain pep5, active compounds read low 1 | locus YMR263W, strain SAP30, active compounds read low 1.01 | locus YMR307W, strain GAS1, active compounds read low 1.03 | locus YNL067W, strain RPL9B, active compounds read low 1.03 | locus YNL071W, strain lat1, active compounds read low 1.01 | locus YNL128W, strain TEP1, active compounds read low 1.01 | locus YNL183C, strain NPR1, active compounds read low 0.944 | locus YNL209W, strain ssb2, active compounds read low 1.02 | locus YNL233W, strain BNI4, active compounds read low 1.02 | locus YNL248C, strain rpa49, active compounds read low 0.969 | locus YNL250W, strain rad50, active compounds read low 1.01 | locus YNL271C, strain bni1, active compounds read low 0.999 | locus YNL298W, strain CLA4, active compounds read low 1.01 | locus YNL307C, strain MCK1, active compounds read low 1.01 | locus YNL322C, strain KRE1 (second series), active compounds read low 1.02 | locus YNR049C, strain mso1, active compounds read low 1.01 | locus YNR052C, strain pop2, active compounds read low 1 | locus YOL006C, strain TOP1, active compounds read low 0.963 | locus YOL012C, strain htz1 0.928 | locus YOL147C, strain pex11, active compounds read low 1 | locus YOR001W, strain rrp6, active compounds read low 0.96 | locus YOR061W, strain CKA2, active compounds read low 1.02 | locus YOR069W, strain VPS5, active compounds read low 1.01 | locus YOR070C, strain gyp1, active compounds read low 1.03 | locus YOR080W, strain dia2, active compounds read low 1.02 | locus YOR083W, strain WHI5, active compounds read low 1.03 | locus YOR106W, strain vam3, active compounds read low 1.04 | locus YOR136W, strain idh2, active compounds read low 1.02 | locus YOR144C, strain elg1, active compounds read low 1.01 | locus YOR184W, strain ser1, active compounds read low 1.06 | locus YOR231W, strain MKK1, active compounds read low 0.96 | locus YOR265W, strain rbl2, active compounds read low 1.01 | locus YOR270C, strain vph1, active compounds read low 1.13 | locus YOR290C, strain snf2, active compounds read low 1.07 | locus YOR316C, strain cot1, active compounds read low 1.02 | locus YPL051W, strain arl3, active compounds read low 0.978 | locus YPL078C, strain atp4, active compounds read low 0.997 | locus YPL106C, strain sse1, active compounds read low 1.06 | locus YPL240C, strain hsp82, active compounds read low 1.03 | locus YPL241C, strain CIN2, active compounds read low 1.01 | locus YPL256C, strain CLN2, active compounds read low 0.986 | locus YPR119W, strain clb2, active compounds read low 1.01 | locus YPR141C, strain kar3, active compounds read low 1.01 | locus YPR163C, strain tif3, active compounds read low 1.03 | locus YPR167C, strain met16, active compounds read low 1.01 | strain wtn01, active compounds read low 1.01

Source: PubChem BioAssay AID1159580 (chemical genetic matrix, 2015)
